Test results from PubChem BioAssay.
Activity calls are given as the source filed them. Rule as the data show it: active = inhibition above about 30%; inactive = the rest.

Test: growth suppression of yeast trafficking mutant, preliminary HTS, modulators of trafficking downstream of Golgi apparatus project, 1536-format plate, OD 615 nm (AID 637)
Conditions: yeast transport mutant growth, absorbance 615 nm, 18 h; stronger effect = higher value
In the case of `CCc1nnc(NC(=O)c2ccc(COc3ccc(C)cc3)o2)s1`, the inhibition is reported as -3.17% (inactive).
In the case of `CC(C)Cn1c(CN2CCN(c3ccccc3F)CC2)nc2c1c(=O)[nH]c(=O)n2C`, the inhibition is reported as -0.66% (inactive).
With `O=C(CN(c1ccc(F)cc1)S(=O)(=O)c1ccc2c(c1)OCCO2)Nc1ccc2c(c1)OCO2` the inhibition was 4.03% (inactive).
In the case of `CC1(C)Cc2noc(N)c2C(C)(C)N1O`, the inhibition is reported as 2.7% (inactive).
With `COC(=O)CCn1nnc(-c2cccs2)n1` the inhibition was 4.1% (inactive).
With `CCOc1ccc(N(C(C)=O)C2C=CS(=O)(=O)C2)cc1` (stereo not given) the inhibition was 0.33% (inactive).
For `CS(=O)(=O)N1CCCC(C(=O)NCCCN2CCC(Cc3ccccc3)CC2)C1` (stereo not given), the inhibition was -5.56% (inactive).
With `Cn1c(=O)cc(OCC(=O)NCCCN2CCN(c3cccc(Cl)c3)CC2)c2ccccc21` the inhibition was -2.62% (inactive).
With `CCC(C)NC(=O)c1ccccc1NC(=O)C(C)N(c1ccccc1)S(C)(=O)=O` (stereo not given) the inhibition was 5.57% (inactive).
In the case of `COc1ccc2nc3oc(C(=O)NC4CCN(Cc5ccccc5)CC4)cc3cc2c1`, the inhibition is reported as -14.8% (inactive).
In the case of `Cc1c(Cl)cccc1N1C(=O)c2ccccc2C1=O`, the inhibition is reported as -2.3% (inactive).
For `O=C(NC1CCCC1)C(c1ccco1)N(Cc1ccccc1)C(=O)c1csnn1` (stereo not given), the inhibition was 4.44% (inactive).
In the case of `O=C(O)Cn1cc(C(=O)c2ccco2)c2ccccc21`, the inhibition is reported as 3.61% (inactive).
For `CC(C)(C)Cc1nc(-c2ccccn2)no1`, the inhibition was -3.67% (inactive).
For `COCC(=O)N(Cc1ccc(OC)cc1)Cc1nc2ccccc2c(=O)[nH]1`, the inhibition was 5% (inactive).
In the case of `CCCN1C(=O)SC(CC(=O)Nc2ccc(Br)cc2)C1=O` (stereo not given), the inhibition is reported as -8.41% (inactive).
For `COc1cccc(C(=O)n2cnnc2N)c1OC`, the inhibition was -3.49% (inactive).
In the case of `O=C(Cn1c(=O)n(Cc2ccc3c(c2)OCO3)c(=O)c2ccccc21)N1CCCc2ccccc21`, the inhibition is reported as 1.8% (inactive).
For `CC(C)[C@H](NC(=O)NC1CCCC1)C(=O)O`, the inhibition was -9.34% (inactive).
For `COc1ccc(-c2cc3n(n2)CCc2nc4ccccc4n2-3)cc1`, the inhibition was 0.48% (inactive).
For `CCc1nc2scc(-c3ccccc3)c2c(=O)n1N`, the inhibition was -3.97% (inactive).
In the case of `O=S(=O)(Nc1cccc2ncccc12)c1cccs1`, the inhibition is reported as 6.19% (inactive).
With `O=C(O)c1cccc(CN2C(=O)SC(Nc3ccccc3)C2=O)c1` (stereo not given) the inhibition was 2.95% (inactive).
For `Cc1nc2ccc(N3C(=O)CCC3=O)cc2[nH]1`, the inhibition was -1.45% (inactive).
In the case of `COCCn1nnnc1C(c1ccc(OC)cc1)N1CCN(c2ccccc2F)CC1` (stereo not given), the inhibition is reported as -2.06% (inactive).
For `O=S(=O)(c1ccc2nc(Cc3cccc(C(F)(F)F)c3)[nH]c2c1)N1CCOCC1`, the inhibition was -0.16% (inactive).
In the case of `Cc1nnc(SCC(=O)N(C(C)C)C(C)C)nc1C`, the inhibition is reported as -1.31% (inactive).
With `O=C(NC1CCCCC1)C1CC(O)CN1C(=O)OCc1ccccc1` (stereo not given) the inhibition was -3.09% (inactive).
For `CCOC(=O)c1ccc(CC2S/C(=C(\C#N)C(C)=O)NC2=O)cc1` (stereo not given), the inhibition was 1.94% (inactive).
For `COc1ccc(C2CC(=O)C(C=NCCN3CCOCC3)=C(O)C2)cc1` (stereo not given), the inhibition was 8.69% (inactive).
For `CN1C(=O)CCC1(O)c1ccccc1` (stereo not given), the inhibition was -8.17% (inactive).
In the case of `O=c1[nH]c(/C(=N\O)c2ccccc2)no1`, the inhibition is reported as 5.74% (inactive).
For `COC(=O)C1=C(N)Oc2cc(C)[nH]c(=O)c2C1c1ccncc1` (stereo not given), the inhibition was 5% (inactive).
For `O=C(c1cc(S(=O)(=O)N2CCOCC2)ccc1F)N1CCCc2ccccc21`, the inhibition was -2.83% (inactive).
With `CCc1nc(C)c(C#N)c2cc(OC)c(OC)cc12` the inhibition was 3.93% (inactive).
With `COc1ccc2c(c1OC)C(=O)N(c1ccc3c(c1)CCC3)C2=O` the inhibition was 25.7% (inactive).
In the case of `COc1cc(CC(=O)NCc2ccc3c(c2)OCO3)cc(OC)c1OC`, the inhibition is reported as 3.45% (inactive).
With `COc1ccc(CCNC(=O)c2ccc(N3CCCC3=O)cc2)cc1OC` the inhibition was 4.92% (inactive).
For `COc1ccccc1NC(=O)c1ccc(COc2ccccc2OC)o1`, the inhibition was 0% (inactive).
In the case of `COc1ccc(NC(=O)CSC2=C(C#N)C(c3ccco3)C3=C(CCCC3=O)N2)c(OC)c1` (stereo not given), the inhibition is reported as 0.65% (inactive).
